Reference: PubChem BioAssay (NCATS)
Results filed as inconclusive are left out. Activity calls are given as the source filed them. The call rests on the fitted dose curve; in most records, active means well fitted inhibition curve with a large enough effect; inconclusive means small, poorly fitted or top-dose-only effect; inactive means flat fitted curve, though single readings scatter.

Columns and labels:
Experiment in all cases: qHTS profiling for inhibitors of Plasmodium falciparum proliferation (AID 504749); further: nearly all actives have a fitted effect of over 60% in size
Details in all cases: P. falciparum in erythrocytes, SYBR Green DNA, 72 h; series mostly up to 28.7 µM
ECU = test system: ECU
Method in brief: (§1)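 Fluorescence of SYBR Green-bound parasite DNA, read at 485/535 nm, served as the growth measure. Infected erythrocytes were cultured with compound 72 h; artemisinin (0.29 uM) and DMSO wells defined the normalization range.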

FAB9 = test system: FAB9
Method in brief: as §1

GB4 = test system: GB4
Method in brief: as §1

HB3 = test system: HB3
Method in brief: as §1

ICS = test system: ICS
Method in brief: as §1

JCK = test system: JCK
Method in brief: as §1

N140 = test system: N140
Method in brief: as §1

P93_24 = test system: P93_24
Method in brief: as §1

P94_40 = test system: P94_40
Method in brief: as §1

PAD = test system: PAD
Method in brief: as §1

PC15 = test system: PC15
Method in brief: as §1

PC26 = test system: PC26
Method in brief: as §1

PC49 = test system: PC49
Method in brief: as §1

SC27B = test system: SC27B
Method in brief: as §1

TAB109 = test system: TAB109
Method in brief: as §1

TAB113 = test system: TAB113
Method in brief: as §1

TAB165 = test system: TAB165
Method in brief: as §1

W2 = test system: W2
Method in brief: as §1

Measured: Potency

CC1C(=O)CC2C3(C)CCC2(C(C)C(=O)O)C(=O)C13 (configuration not stated)
inactive: all assays above

c1ccc2ccccc2c1
inactive: all assays above

O=C(O)C1=C(CSc2nnnn2CS(=O)(=O)O)CS[C@@H]2[C@H](NC(=O)[C@H](O)c3ccccc3)C(=O)N12
inactive: all assays above

NCCN
inactive: all assays above

OC1OC[C@@H](O)[C@H](O)[C@@H]1O (some centres not stated)
inactive: all assays above

Nc1nccs1
inactive: all assays above

C=Cc1ccc(S(=O)(=O)O)cc1
inactive: all assays above

O=P(O)(O)O
inactive: all assays above

NC(=O)[C@H]1O[C@@H](O)[C@H](O)[C@@H](O)[C@@H]1O
inactive: all assays above

OCC(O)CO
inactive: all assays above

Cc1ccc(C(C)(C)c2ccc(C)cc2)cc1
inactive: all assays above

NCC[C@H](O)C(=O)N[C@@H]1C[C@H](N)[C@@H](O[C@H]2O[C@H](CN)[C@@H](O)[C@H](O)[C@H]2O)[C@H](O)[C@H]1O[C@H]1O[C@H](CO)[C@@H](O)[C@H](N)[C@H]1O
inactive: all assays above

C=CC(=O)O
inactive: all assays above

CC(=O)[C@H]1CC[C@H]2[C@@H]3C=CC4=CC(=O)CC[C@@]4(C)[C@H]3CC[C@]12C
inactive: all assays above
